Screening data: PubChem, National Center for Advancing Translational Sciences (NCATS)
miR-21 reporter: qHTS Assay for Modulators of miRNAs and/orActivators of miR-21; HeLa miR-21 FLuc reporter, luciferase, 48 h; Potency, µM (titrated, usually from 38.3 µM), actives largely listed as activators; 340,000 tested, under 10 active; AID 2288, 2010;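 note: miR-21 action dims this reporter so a rising signal means less miR-21 action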
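HeLa miR-21-FLuc reporter line, endogenous miR-21; 2000 cells/well in DMEM/10% FBS; compound titration up to ~40uM final, 48 h, 37 degree Celsius; luciferase detection reagent, 15 min lysis, CCD luminescence.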
Nrf2 ARE act: qHTS of Nrf2 Activators; AREc32 ARE-luciferase reporter (MCF7-derived line), luminescence, 24 h; Potency, µM (top dose mostly 46.1 µM), most hits filed as activators; 0.31% of 410,000 active; AID 624171, 2012; note: nearly all actives have a fitted effect of over 65% in size
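Each well held 1000 AREc32 cells, which were incubated with compound for 24 hr at 37 deg C after overnight attachment, and ARE reporter activity was quantified by firefly luciferase luminescence.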
Nrf2 block: Nrf2 qHTS screen for inhibitors; A549 ARE-Fluc reporter, luciferase luminescence, 18-24 h; Potency, µM (titrated, usually from 46 µM), actives largely listed as inhibitors; 2.1% of 360,000 active; AID 504444, 2011; note: nearly all actives have a fitted effect of over 60% in size
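Concentration-response testing used A549 ARE_Fluc cells at 5000 cells/well. Following an 18-24 h compound incubation, viability was read by fluorescence (Ex 405/Em 525) and luciferase output by luminescence.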
Mito fusion yeast: qHTS Assay for Small Molecule Inhibitors of Mitochondrial Division or Activators of Mitochondrial Fusion. 0.23% of 320,000 active. Potency, µM (doses to about 46.1 µM), hits mostly activators. AID 485298, 2010. S. cerevisiae fusion-defective mutant growth rescue, CellTiterGlo 48 h; note: nearly all actives have a fitted effect of over 45% in size
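S. cerevisiae fusion-defective temperature-sensitive mutants (e.g. fzo1-1, mgm1-5) grown 48 h at 37C in YPEG (ethanol/glycerol non-fermentable) medium with 23 nl compound per well; growth rescue read as CellTiterGlo luminescence.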
A549 tox: Nrf2 qHTS screen for inhibitors: counterscreen for cytotoxicity. A549 ARE-Fluc cells, CellTiter-Fluor viability, 18-24 h. Potency, µM (highest dose often 46 µM), most hits filed as inhibitors. 0.16% of 390,000 active. AID 504648, 2011
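A549 ARE-Fluc cells in 5% FBS OPTI-MEM, 5000 cells/well, rested 2 h then exposed to compounds in concentration-response for 18-24 h at 37 °C. Viability by CellTiter-Fluor fluorescence (Ex 405/Em 525) after 30 min; luciferase luminescence (BugLite, 15 min, RT) read afterwards.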
A number is an active result; n = inactive; u = inconclusive; x = no result given; [ ] = dose if it differs, or a comment. Compounds with a hit are over-represented: about 2.3% of the library has one in this group of screens. Calls come from the whole dose curve; as a rule, active = well fitted curve in the direction sought with a large enough effect; inconclusive = small, poorly fitted or top-dose-only effect, or another doubt; inactive = no such curve, though single readings can be large; an effect the other way counts as inactive or inconclusive.

SMILES	miR-21 reporter	Nrf2 ARE act	Nrf2 block	Mito fusion yeast	A549 tox
CC(C)N(Cc1ccccc1)C(=O)c1nc(-c2ccc(Cl)cc2)n2c1CCCCC2	u	n	21µM	x	n
CCN(CC)C(=O)[C@H]1C[C@H](CC(=O)NCC23CC4CC(CC(C4)C2)C3)C(=O)N2CCc3c([nH]c4ccc(Cl)cc34)[C@]12C	x	n	23µM	x	n
O=C(CSc1nc(-c2ccco2)nc2cc(=O)[nH]n12)Nc1ccccc1Cl	n	14µM	n	x	n
Cc1ccc(NS(=O)(=O)c2ccc(-c3cc(C)no3)cc2)c(Br)c1	n	n	23µM	x	n
O=C(CSc1ccccc1)Nc1ccc(Cl)c(S(=O)(=O)N2CCOCC2)c1	x	n	23µM	x	n
CCc1nnc(NC(=O)CSc2nc3c([nH]c4ccccc43)c(=O)n2-c2ccc(OC)cc2)s1	n	n	x	x	n
COc1ccc(OC)c(C(=O)COC(=O)c2c(OC)cccc2OC)c1	n	n	n	n	n
COc1ccc2[nH]c3c(c2c1)CCN1C(=O)C(CC(=O)NCCN2CCOCC2)C[C@H](C(=O)N2CCCCC2)[C@@]31CCc1ccccc1 (stereo partly drawn)	x	n	n	x	n
CC[C@]12c3[nH]c4ccc(Cl)cc4c3CCN1C(=O)[C@@H](CC(=O)NCCC1=CCCCC1)C[C@@H]2C(=O)N1CCN(C(=O)c2ccco2)CC1	x	n	16µM	x	u
CCS(=O)(=O)c1cccc(C(=O)N2CCN(c3nc4c(C)ccc(Cl)c4s3)CC2)c1	u	n	12µM	x	n
Cc1cc(-c2ccc(S(=O)(=O)Nc3ccccc3C)cc2)on1	n	n	u	x	n
COc1ccccc1Nc1nc(-c2c(C)nc3ncccn23)cs1	n	n	12µM	n	u
COc1n[nH]c(C(=O)Nc2cc(F)ccc2C)c1[N+](=O)[O-]	n	n	n	7.1µM	n
O=S(=O)(c1cccc2ccccc12)N1CCN(c2nc(-c3cccs3)nc3ccccc23)CC1	x	x	n	x	n
O=C(O)c1ccc2c(c1)C(=O)N([C@H](Cc1ccc(C(F)(F)F)cc1)C(=O)O)C2=O	x	x	n	n	n
Cc1nn(-c2ccccc2)c2nc(N)c(C#N)c(-c3ccc(C(C)(C)C)cc3)c12	n	n	n	n	u
CCN1CCN(c2cc(N3CCN(C(=O)c4ccco4)CC3)c3c4c(onc24)-c2ccccc2C3=O)CC1	n	n	n	n	u
COc1ccc(/C=N/NC(=O)c2ccc(N(C)S(=O)(=O)c3ccccc3)cc2)cc1	n	n	26µM	n	n
O=C(Cc1cccs1)N1CCN(c2nc(-c3ccc(Cl)cc3)cs2)CC1	n	n	18µM	n	n
Cc1ccccc1OCC(=O)Nc1ccc(C)c(S(=O)(=O)N2CCCCCC2)c1	x	n	23µM	u	n
O=C(Nc1ccc(Cl)c(Cl)c1)N1CCSCC1	n	n	n	n	n
COc1ccc(NC(=O)COc2ccc(N(C)S(=O)(=O)c3ccc(Cl)cc3)cc2)cc1	x	n	13µM	n	n
Cc1ccc(C)c(NC(=O)CCCCCN2C(=O)[C@@H]3Cc4ccccc4CN3C2=O)c1	n	n	n	n	n
COc1ccc(NC(=O)COc2ccccc2Cc2ccccc2)cc1S(N)(=O)=O	u	n	13µM	n	u
Cc1ccc2[nH]c3c(N4CCc5ccccc5C4)ncnc3c2c1	n	n	7.3µM	n	n
SMILES	miR-21 reporter	Nrf2 ARE act	Nrf2 block	Mito fusion yeast	A549 tox
COc1ccc2[nH]c3c(c2c1)CCN1C(=O)C(CC(=O)NCC24CC5CC(CC(C5)C2)C4)C[C@H](C(=O)N2CCOCC2)[C@@]31CCC1CCCC1 (stereo partly drawn)	x	n	21µM	x	n
Cc1c(C(=O)OCC(=O)c2c(N)n(CC(C)C)c(=O)n(C)c2=O)oc2ccccc12	n	n	u	n	n
CCn1c(=N)n(CC(=O)c2cccc([N+](=O)[O-])c2)c2ccccc21	n	u	u	n	n
O=C(N/N=C/c1ccc(Sc2nc3ccccc3[nH]2)o1)c1ccncc1	n	n	n	n	n
O=C(COC(=O)C12CC3CC(CC(C3)C1)C2)NCC1CCCO1 (stereo not drawn)	x	x	n	x	n
O=C(c1ccc(Cl)cc1)C1CCN(C(=O)NC2CCCCC2)CC1	n	n	18µM	n	n
O=C(Nc1cc(F)ccc1F)N1CCN(c2ccnc3cc(Cl)ccc23)CC1	n	n	16µM	n	n
O=C(COC(=O)c1nc(Cl)ccc1Cl)c1ccc[nH]1	x	n	n	n	n
CCN1CCN(Cc2ccc(NC(=O)c3ccc(C)c(/C=C/c4cnc(Nc5cc(N6CCNCC6)nc(C)n5)cn4)c3)cc2C(F)(F)F)CC1	u	n	18µM	n	u
NC1=C(Cl)C(=O)c2ccc(S(N)(=O)=O)cc2C1=O	x	n	3.3µM	x	5.8µM
Cc1nn(C)c(C)c1NC(=O)COc1ccc(F)cc1Br	x	n	23µM	x	n
COc1ccc(NC(=O)c2ccc(-c3ccc([N+](=O)[O-])cc3)o2)cc1	n	n	n	n	n
Fc1ccc(-c2nnc3n2CCCCC3)cc1	n	n	n	16µM	n
CCC(Sc1nc(-c2ccc(F)cc2)nc2c1Cc1c(CO)cnc(C)c1O2)C(=O)Nc1ccc(F)cc1 (stereo not drawn)	n	n	n	x	n
COc1cccc(Cn2ncc3c4sc(C)cc4n(C)c3c2=O)c1	x	x	n	x	n
Cc1cccc(C)c1NC(=O)COC(=O)C1Cc2ccccc2CN1C(=O)c1ccccc1 (stereo not drawn)	n	n	n	n	n
CCCCNC(=O)N1CCN(c2ccnc3cc(Cl)ccc23)CC1	n	n	10µM	n	n
O=C(NC1CCCC1)c1ccc(CSc2nc3ccncc3n2Cc2ccc(F)cc2)cc1	n	n	u	n	n
Brc1ccc2[nH]c3c(N4CCc5ccccc5C4)ncnc3c2c1	n	n	9.2µM	n	n
CCOc1ccccc1NC(=O)CSc1ccc2nc(-c3ccccc3)cn2n1	n	n	x	x	n
CN(C)S(=O)(=O)Oc1ccsc1C(=O)Nc1ccc(Br)cc1	n	n	21µM	n	u
N#Cc1nc(N2CCOCC2)nc(N2CCOCC2)n1	n	n	n	n	n
